According to paper PMC7862700, “An all-to-all approach to the identification of sequence-specific readers for epigenetic DNA modifications on cytosine”:

Columns and labels:
Experiment in all cases: DAPPL (digital affinity profiling via proximity ligation, sequencing); 10 mM Tris-HCl pH 7.5, 50 mM NaCl, 1 mM DTT, 4% glycerol, room temperature, 30 min; GST-TFs on glutathione beads, 16-mer random dsDNA library, 0.1% formaldehyde crosslink after washing; high values mean tight binding
FLI1 = target: T1, FLI1 (Homo sapiens, UniProt Q01543 1-452); conditions: protein: recombinant; tags: N-terminal GST; dsDNA, one strand shown
T1 sequence: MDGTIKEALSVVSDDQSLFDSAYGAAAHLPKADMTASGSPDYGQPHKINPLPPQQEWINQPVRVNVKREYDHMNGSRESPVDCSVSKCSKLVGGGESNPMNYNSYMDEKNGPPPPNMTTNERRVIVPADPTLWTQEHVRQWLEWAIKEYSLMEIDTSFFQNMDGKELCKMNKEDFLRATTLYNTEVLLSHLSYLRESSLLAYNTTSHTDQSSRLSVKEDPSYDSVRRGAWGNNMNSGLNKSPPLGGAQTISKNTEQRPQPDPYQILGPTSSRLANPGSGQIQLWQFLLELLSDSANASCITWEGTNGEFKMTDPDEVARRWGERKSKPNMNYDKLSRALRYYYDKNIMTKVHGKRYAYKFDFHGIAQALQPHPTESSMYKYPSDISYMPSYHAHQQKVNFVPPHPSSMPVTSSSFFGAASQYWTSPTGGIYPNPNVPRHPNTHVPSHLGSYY
How it was run: (§1)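 GST fusions of human transcription factors were expressed in yeast and captured with glutathione beads. Once given DNA barcodes and pooled alongside a tag-only sample, they were incubated for 30 min at room temperature with 200 nmole of a random double-stranded 16-mer DNA library in Tris/NaCl/DTT/glycerol buffer, then washed, crosslinked (0.1% formaldehyde), proximity-ligated, PCR-amplified and sequenced on an Illumina NextSeq500. The binding signal of each hexamer is its read frequency for a factor divided by its frequency for the tag-only sample.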

ELK1 = target: T2, ELK1 (Homo sapiens, UniProt P19419 1-428); conditions: protein: recombinant; tags: N-terminal GST; dsDNA, one strand shown
T2 sequence: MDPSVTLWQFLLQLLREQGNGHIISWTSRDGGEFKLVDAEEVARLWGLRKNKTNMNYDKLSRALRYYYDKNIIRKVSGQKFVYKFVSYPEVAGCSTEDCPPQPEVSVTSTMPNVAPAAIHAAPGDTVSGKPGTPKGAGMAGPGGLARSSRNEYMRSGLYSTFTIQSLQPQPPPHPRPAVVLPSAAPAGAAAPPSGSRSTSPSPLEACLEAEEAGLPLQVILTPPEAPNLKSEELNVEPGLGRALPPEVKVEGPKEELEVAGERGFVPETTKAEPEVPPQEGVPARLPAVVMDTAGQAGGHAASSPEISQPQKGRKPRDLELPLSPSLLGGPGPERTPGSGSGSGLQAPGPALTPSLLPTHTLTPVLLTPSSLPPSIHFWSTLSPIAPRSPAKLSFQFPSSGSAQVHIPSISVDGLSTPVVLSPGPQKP
How it was run: as §1

GABPA = target: T3, GABPA (Homo sapiens, UniProt Q06546 1-454); conditions: protein: recombinant; tags: N-terminal GST; dsDNA, one strand shown
T3 sequence: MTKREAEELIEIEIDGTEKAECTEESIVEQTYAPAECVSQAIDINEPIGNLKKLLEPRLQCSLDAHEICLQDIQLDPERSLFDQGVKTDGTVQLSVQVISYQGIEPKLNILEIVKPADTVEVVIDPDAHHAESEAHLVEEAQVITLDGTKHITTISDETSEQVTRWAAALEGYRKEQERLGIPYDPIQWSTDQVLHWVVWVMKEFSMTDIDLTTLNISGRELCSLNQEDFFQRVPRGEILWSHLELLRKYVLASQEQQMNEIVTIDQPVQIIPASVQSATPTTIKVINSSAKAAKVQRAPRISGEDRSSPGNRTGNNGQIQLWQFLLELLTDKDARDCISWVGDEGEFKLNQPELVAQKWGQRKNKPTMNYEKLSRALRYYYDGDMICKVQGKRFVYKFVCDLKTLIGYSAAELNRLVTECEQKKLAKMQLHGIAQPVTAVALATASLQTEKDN
How it was run: as §1

ERG = target: T4, ERG (Homo sapiens, UniProt P11308 1-479); conditions: protein: recombinant; tags: N-terminal GST; dsDNA, one strand shown
T4 sequence: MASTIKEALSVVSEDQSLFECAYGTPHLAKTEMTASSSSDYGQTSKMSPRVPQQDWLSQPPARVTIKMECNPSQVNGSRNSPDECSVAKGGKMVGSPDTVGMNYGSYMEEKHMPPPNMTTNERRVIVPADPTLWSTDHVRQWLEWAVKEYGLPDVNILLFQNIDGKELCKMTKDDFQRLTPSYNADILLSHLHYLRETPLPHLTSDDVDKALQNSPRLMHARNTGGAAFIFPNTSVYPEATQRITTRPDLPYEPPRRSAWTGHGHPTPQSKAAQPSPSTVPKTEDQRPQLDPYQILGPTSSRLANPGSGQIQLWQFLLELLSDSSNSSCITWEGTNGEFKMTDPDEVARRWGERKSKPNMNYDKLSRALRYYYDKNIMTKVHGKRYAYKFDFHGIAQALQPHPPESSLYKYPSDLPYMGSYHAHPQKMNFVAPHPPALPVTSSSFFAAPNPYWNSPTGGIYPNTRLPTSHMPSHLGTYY
How it was run: as §1

ELF1 = ELF1 (Homo sapiens, UniProt P32519 1-619); conditions: protein: recombinant; tags: N-terminal GST; dsDNA, one strand shown
How it was run: as §1

EHF = target: T5, EHF (Homo sapiens, UniProt Q9NZC4 1-300); conditions: protein: recombinant; tags: N-terminal GST; dsDNA, one strand shown
T5 sequence: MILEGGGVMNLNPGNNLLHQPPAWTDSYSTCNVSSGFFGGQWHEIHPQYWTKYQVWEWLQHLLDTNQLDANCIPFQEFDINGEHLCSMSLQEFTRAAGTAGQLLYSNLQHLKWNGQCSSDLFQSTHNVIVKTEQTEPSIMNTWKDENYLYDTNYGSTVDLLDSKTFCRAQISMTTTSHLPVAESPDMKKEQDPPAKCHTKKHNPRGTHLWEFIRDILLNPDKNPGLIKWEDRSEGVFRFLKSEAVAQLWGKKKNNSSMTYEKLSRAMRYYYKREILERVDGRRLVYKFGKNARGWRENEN
How it was run: as §1

SPI1 = SPI1 (Homo sapiens, UniProt P17947 1-270); conditions: protein: recombinant; tags: N-terminal GST; dsDNA, one strand shown
How it was run: as §1

SPIB = SPIB (Homo sapiens, UniProt Q01892 1-262); conditions: protein: recombinant; tags: N-terminal GST; dsDNA, one strand shown
How it was run: as §1

ELK3 = target: T6, ELK3 (Homo sapiens, UniProt P41970 1-407); conditions: protein: recombinant; tags: N-terminal GST; dsDNA, one strand shown
T6 sequence: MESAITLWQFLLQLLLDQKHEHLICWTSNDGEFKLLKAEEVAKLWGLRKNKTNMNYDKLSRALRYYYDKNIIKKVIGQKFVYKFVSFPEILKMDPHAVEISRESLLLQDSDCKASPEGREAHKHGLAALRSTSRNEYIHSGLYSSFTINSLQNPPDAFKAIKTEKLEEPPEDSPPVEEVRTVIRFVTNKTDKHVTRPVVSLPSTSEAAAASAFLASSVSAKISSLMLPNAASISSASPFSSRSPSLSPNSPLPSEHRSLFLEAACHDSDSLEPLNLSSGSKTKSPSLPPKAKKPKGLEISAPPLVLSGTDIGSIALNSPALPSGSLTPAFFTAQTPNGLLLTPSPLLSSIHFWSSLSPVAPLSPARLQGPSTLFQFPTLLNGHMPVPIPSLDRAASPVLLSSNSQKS
How it was run: as §1

FEV = target: T7, FEV (Homo sapiens, UniProt Q99581 1-238); conditions: protein: recombinant; tags: N-terminal GST; dsDNA, one strand shown
T7 sequence: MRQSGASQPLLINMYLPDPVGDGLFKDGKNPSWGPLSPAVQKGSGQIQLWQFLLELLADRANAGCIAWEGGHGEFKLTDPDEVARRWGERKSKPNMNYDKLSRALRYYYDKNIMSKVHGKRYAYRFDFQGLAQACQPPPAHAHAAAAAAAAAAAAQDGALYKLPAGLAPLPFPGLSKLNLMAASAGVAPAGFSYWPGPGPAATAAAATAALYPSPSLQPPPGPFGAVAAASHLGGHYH
How it was run: as §1

ETV5 = ETV5 (Homo sapiens, UniProt P41161 1-510); conditions: protein: recombinant; tags: N-terminal GST; dsDNA, one strand shown
How it was run: as §1

HSF1 = HSF1 (Homo sapiens, UniProt Q00613 1-529); conditions: protein: recombinant; tags: N-terminal GST; chain copies: 3; dsDNA, one strand shown
How it was run: as §1

SPIC = target: T8, SPIC (Homo sapiens, UniProt Q8N5J4 1-248); conditions: protein: recombinant; tags: N-terminal GST; dsDNA, one strand shown
T8 sequence: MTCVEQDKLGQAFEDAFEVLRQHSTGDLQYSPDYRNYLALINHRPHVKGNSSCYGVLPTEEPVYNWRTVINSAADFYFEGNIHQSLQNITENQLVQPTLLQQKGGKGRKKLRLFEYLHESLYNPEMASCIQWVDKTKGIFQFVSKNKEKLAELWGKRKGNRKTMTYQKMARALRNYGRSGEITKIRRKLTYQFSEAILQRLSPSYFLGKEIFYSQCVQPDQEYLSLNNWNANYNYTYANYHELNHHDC
How it was run: as §1

ELF4 = ELF4 (Homo sapiens, UniProt Q99607 1-663); conditions: protein: recombinant; tags: N-terminal GST; dsDNA, one strand shown
How it was run: as §1

ELK4 = target: T9, ELK4 (Homo sapiens, UniProt P28324-2 1-405); conditions: protein: recombinant; tags: N-terminal GST; dsDNA, one strand shown
T9 sequence: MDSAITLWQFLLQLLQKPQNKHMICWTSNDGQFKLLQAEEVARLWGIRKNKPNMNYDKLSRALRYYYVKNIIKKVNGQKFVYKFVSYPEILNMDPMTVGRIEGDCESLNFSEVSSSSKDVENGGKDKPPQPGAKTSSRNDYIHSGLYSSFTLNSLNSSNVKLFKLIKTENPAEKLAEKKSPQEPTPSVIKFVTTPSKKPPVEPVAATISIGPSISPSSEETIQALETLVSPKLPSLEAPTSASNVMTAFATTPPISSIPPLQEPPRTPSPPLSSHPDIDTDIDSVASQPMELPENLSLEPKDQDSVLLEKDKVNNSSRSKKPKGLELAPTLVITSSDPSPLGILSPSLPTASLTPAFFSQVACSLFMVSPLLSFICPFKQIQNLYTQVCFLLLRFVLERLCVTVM
How it was run: as §1

ETV2 = target: T10, ETV2 (Homo sapiens, UniProt O00321 1-342); conditions: protein: recombinant; tags: N-terminal GST; dsDNA, one strand shown
T10 sequence: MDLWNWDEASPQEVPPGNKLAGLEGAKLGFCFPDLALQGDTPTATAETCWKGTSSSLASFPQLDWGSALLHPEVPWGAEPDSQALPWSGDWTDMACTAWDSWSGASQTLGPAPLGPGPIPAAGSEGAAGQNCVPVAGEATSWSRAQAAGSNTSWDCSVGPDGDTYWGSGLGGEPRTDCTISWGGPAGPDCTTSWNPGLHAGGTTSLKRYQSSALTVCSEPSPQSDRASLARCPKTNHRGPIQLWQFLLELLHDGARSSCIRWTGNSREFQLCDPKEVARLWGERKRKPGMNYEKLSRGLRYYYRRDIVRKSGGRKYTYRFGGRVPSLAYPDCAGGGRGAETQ
How it was run: as §1

ELF3 = target: T11, ELF3 (Homo sapiens, UniProt P78545 1-371); conditions: protein: recombinant; tags: N-terminal GST; dsDNA, one strand shown
T11 sequence: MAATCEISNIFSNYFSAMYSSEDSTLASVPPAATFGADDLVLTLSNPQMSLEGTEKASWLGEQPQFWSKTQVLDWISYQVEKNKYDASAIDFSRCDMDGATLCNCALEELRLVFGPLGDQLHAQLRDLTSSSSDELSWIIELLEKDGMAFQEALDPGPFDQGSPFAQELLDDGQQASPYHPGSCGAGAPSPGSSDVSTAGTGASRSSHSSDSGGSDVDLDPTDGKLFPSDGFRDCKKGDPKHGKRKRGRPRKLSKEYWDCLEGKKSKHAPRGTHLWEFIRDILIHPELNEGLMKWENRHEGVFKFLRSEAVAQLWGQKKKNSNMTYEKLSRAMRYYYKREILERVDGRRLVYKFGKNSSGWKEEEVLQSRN
How it was run: as §1

CRX = CRX (Homo sapiens, UniProt O43186 1-299); conditions: protein: recombinant; tags: N-terminal GST; dsDNA, one strand shown
How it was run: as §1

ETV1 = ETV1 (Homo sapiens, UniProt P50549 1-477); conditions: protein: recombinant; tags: N-terminal GST; dsDNA, one strand shown
How it was run: as §1

Chain of HSF1 (Q00613 whole entry): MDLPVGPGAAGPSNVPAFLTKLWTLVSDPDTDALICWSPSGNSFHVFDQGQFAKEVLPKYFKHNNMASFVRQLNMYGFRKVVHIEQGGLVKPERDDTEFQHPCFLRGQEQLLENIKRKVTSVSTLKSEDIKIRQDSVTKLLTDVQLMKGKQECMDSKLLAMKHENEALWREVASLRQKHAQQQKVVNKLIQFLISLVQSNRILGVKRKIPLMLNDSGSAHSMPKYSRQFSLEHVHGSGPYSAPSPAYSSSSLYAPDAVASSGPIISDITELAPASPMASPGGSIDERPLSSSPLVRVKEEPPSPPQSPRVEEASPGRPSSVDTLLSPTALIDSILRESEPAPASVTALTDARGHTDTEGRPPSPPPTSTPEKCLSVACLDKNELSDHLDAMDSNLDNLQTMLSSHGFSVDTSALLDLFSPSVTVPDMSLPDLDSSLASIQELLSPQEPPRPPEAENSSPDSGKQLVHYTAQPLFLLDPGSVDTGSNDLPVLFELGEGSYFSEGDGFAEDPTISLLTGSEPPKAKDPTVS
Chain of ETV1 (P50549 whole entry): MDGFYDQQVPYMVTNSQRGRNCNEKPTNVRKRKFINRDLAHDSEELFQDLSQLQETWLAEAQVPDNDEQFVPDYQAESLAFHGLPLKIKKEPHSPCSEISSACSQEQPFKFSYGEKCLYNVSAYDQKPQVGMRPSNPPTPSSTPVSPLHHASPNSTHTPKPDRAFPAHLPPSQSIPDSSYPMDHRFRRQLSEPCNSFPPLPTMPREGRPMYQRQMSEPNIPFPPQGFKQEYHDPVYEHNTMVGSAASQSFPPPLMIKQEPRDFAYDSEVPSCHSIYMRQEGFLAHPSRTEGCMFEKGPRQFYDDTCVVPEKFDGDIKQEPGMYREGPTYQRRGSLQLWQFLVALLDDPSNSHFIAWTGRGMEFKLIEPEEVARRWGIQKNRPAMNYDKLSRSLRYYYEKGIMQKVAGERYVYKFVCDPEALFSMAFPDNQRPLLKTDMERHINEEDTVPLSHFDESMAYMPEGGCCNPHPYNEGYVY
Chain of ELF4 (Q99607 whole entry): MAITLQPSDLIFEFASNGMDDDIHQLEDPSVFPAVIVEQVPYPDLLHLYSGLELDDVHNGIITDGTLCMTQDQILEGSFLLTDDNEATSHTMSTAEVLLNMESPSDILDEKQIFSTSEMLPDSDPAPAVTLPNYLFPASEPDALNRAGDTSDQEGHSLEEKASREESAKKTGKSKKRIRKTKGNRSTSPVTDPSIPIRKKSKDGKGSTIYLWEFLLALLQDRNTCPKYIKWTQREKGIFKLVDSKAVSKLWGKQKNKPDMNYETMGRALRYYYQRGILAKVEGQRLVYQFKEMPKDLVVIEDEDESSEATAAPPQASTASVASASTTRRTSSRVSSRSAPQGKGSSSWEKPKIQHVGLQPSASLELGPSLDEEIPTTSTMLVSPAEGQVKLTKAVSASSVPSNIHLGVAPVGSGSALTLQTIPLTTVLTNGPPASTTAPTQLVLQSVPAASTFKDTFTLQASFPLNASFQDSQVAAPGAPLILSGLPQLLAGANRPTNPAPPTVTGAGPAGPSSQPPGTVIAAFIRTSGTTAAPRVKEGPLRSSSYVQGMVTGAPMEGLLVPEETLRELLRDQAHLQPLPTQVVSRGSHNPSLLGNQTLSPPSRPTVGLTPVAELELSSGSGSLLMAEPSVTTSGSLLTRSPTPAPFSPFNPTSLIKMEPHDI
Chain of ETV5 (P41161 whole entry): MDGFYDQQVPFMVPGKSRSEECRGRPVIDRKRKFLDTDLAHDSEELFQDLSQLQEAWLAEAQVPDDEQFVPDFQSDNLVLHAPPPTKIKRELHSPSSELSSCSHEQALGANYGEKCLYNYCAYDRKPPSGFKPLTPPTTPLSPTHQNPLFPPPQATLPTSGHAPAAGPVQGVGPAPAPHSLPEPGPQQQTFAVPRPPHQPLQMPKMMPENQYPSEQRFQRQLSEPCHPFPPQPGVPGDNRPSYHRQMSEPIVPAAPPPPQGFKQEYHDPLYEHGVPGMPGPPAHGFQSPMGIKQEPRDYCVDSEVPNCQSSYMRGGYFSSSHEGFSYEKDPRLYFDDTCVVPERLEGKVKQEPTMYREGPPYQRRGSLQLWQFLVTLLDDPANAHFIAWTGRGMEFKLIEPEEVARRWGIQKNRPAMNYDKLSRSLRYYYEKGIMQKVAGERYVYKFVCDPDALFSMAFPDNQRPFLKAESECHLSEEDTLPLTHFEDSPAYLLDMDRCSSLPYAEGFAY
Chain of ELF1 (P32519 whole entry): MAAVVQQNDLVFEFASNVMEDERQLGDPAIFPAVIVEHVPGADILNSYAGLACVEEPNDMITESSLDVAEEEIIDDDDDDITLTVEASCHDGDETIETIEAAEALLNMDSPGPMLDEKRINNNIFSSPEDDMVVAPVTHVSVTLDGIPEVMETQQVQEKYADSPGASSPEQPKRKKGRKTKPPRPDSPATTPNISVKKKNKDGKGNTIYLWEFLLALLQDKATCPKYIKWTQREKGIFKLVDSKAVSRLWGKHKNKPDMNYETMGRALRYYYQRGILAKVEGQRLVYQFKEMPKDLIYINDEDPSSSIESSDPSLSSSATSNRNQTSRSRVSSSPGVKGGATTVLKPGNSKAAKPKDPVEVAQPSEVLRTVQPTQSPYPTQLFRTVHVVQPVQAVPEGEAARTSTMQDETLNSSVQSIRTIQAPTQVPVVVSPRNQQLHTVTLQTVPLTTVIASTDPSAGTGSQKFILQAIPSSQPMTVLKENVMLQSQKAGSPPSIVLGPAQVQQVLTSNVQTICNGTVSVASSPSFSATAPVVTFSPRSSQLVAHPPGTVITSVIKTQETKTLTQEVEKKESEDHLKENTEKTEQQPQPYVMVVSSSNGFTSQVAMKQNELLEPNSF
Chain of CRX (O43186 whole entry): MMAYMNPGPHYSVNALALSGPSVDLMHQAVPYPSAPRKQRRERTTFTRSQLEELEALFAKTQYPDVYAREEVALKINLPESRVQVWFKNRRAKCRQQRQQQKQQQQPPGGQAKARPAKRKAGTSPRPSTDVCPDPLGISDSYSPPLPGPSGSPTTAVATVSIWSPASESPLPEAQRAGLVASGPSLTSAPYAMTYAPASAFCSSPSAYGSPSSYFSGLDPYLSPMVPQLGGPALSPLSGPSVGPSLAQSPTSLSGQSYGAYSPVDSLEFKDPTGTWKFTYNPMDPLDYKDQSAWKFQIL
Chain of SPIB (Q01892 whole entry): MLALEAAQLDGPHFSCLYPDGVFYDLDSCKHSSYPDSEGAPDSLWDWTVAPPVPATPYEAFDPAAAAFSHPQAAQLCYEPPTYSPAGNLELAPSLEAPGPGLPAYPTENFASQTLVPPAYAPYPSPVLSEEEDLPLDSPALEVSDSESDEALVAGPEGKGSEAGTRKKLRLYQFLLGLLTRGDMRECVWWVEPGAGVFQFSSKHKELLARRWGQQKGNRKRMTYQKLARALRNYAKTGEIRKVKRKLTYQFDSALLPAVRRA

## ACGTAT
FLI1
  binding signal: 1.24 fold enrichment (6-mer frequency, TF over GST control)
ELK1
  binding signal: 1.29 fold enrichment (6-mer frequency, TF over GST control)
GABPA
  binding signal: 1.21 fold enrichment (6-mer frequency, TF over GST control)
ERG
  binding signal: 1.17 fold enrichment (6-mer frequency, TF over GST control)
ELF1
  binding signal: 1.17 fold enrichment (6-mer frequency, TF over GST control)
EHF
  binding signal: 1.29 fold enrichment (6-mer frequency, TF over GST control)
SPI1
  binding signal: 1.14 fold enrichment (6-mer frequency, TF over GST control)
SPIB
  binding signal: 1.19 fold enrichment (6-mer frequency, TF over GST control)
ELK3
  binding signal: 1.42 fold enrichment (6-mer frequency, TF over GST control)
FEV
  binding signal: 1.2 fold enrichment (6-mer frequency, TF over GST control)
ETV5
  binding signal: 1.2 fold enrichment (6-mer frequency, TF over GST control)
HSF1
  binding signal: 1.09 fold enrichment (6-mer frequency, TF over GST control)
SPIC
  binding signal: 1.14 fold enrichment (6-mer frequency, TF over GST control)
ELF4
  binding signal: 1.27 fold enrichment (6-mer frequency, TF over GST control)
ELK4
  binding signal: 1.16 fold enrichment (6-mer frequency, TF over GST control)
ETV2
  binding signal: 1.24 fold enrichment (6-mer frequency, TF over GST control)
ELF3
  binding signal: 1.25 fold enrichment (6-mer frequency, TF over GST control)
CRX
  binding signal: 1.15 fold enrichment (6-mer frequency, TF over GST control)
ETV1
  binding signal: 1.32 fold enrichment (6-mer frequency, TF over GST control)
